Shown are actives, neighbours in structure and some others; about 2.7% of the full set was active somewhere.
HepG2 tox: qHTS for Inhibitors of TGF-b: Cytotox Counterscreen; HepG2 CAGA-GFP viability, ATP luminescence, 18 h; Potency, µM (highest dose often 46.1 µM), inactives show top-dose activity change, negative = cytotoxicity, hits mostly cytotoxic; 0.76% of 410,000 active
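CellTiter-Glo luminescence gave cytotoxicity after 18 hours at 37 degrees C. The cells were HepG2 CAGA-GFP in 1% FBS DMEM, stimulated with 500 pg/mL TGF-beta after compound addition. %Activity was normalised to no-cell wells (complete cell-killing) and DMSO (no toxicity), and curves were fitted and classified.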
ATXN2 expr inh: Primary qHTS for Inhibitors of ATXN expression. HEK-293 ATXN2-luciferase reporter, luminescence, 24 h. Potency, µM (titrated, usually from 57 µM), without a hit: at the highest dose activity change, negative = inhibition, usual class: inhibitors. 0.72% of 360,000 active. AID 1745845, 2022; also: % is scaled to controls: 0 for no effect and ±100 for the full control effect; nearly all actives have a fitted effect of over 55% in size
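ATXN2-luciferase reporter cells (luciferase flanked by upstream and downstream ATXN2 gene portions) were treated 24 h at 37 °C with compounds at up to 57 uM. SteadyGlo luminescence gave expression; GF-AFC fluorescence gave viability.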
ATXN viability: Viability Counterscreen for Primary qHTS for Inhibitors of ATXN expression. S2 cells (HEK-293 line with an ATXN2-luciferase reporter) viability, CellTiter-Fluor protease fluorescence, 24 h. Potency, µM (top dose mostly 56.7 µM), actives largely listed as cytotoxic. 0.49% of 400,000 active. AID 651635, 2014; also: nearly all actives have a fitted effect of over 40% in size
TGFb inhibitor: qHTS for Inhibitors of TGF-b; HepG2 CAGA-GFP TGF-b/SMAD3 reporter, GFP fluorescence, 18 h; TGF-beta stimulated, 500 pg/mL final; Potency, µM (doses to about 46.1 µM), inactives show at the top dose activity, negative = inhibition, hits mostly inhibitors; 1.2% of 410,000 active; AID 588855, 2011; also: % is scaled to controls: 0 for no effect and ±100 for the full control effect; nearly all actives have a fitted effect of over 65% in size
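First, reporter cells (HEPG2 CAGA-GFP) rested 2 h at 37 degrees C. Next, compounds were pinned in and TGF-beta added to 500 pg/mL final. After 18 h, GFP was imaged per cell and summed per well.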
12-LOX inh: Primary qHTS assay for inhibitors of human arachidonate 12S-lipoxygenase (ALOX12): Round 2; Polyunsaturated fatty acid lipoxygenase ALOX12 (Homo sapiens), P18054; purified 12hLO, xylenol orange hydroperoxide absorbance; Potency, µM (doses to about 108 µM), inactives show top-dose activity change, negative = inhibition, usual class: inhibitors; 1.1% of 580,000 active; AID 1671190, 2021; also: % is scaled to controls: 0 for no effect and ±100 for the full control effect
Target sequence (P18054 whole entry, looked up): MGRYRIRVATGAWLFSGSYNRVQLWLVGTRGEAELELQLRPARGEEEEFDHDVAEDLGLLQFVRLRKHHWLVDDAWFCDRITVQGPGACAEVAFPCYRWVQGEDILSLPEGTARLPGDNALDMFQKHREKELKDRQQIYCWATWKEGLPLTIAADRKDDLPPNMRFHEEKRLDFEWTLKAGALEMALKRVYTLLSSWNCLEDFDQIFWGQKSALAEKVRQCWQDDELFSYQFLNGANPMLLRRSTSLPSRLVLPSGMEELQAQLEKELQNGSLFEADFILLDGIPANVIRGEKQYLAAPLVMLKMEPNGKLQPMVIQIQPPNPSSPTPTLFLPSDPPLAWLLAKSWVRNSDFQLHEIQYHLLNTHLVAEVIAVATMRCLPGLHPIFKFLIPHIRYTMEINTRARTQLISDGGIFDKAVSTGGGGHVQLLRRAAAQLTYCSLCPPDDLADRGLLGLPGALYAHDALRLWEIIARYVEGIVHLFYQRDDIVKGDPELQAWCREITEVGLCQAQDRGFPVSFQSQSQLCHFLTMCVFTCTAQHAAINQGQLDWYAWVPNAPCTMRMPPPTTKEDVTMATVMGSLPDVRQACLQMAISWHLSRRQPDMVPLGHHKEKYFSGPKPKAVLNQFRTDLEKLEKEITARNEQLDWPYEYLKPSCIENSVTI
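Hydroperoxide product was detected by ferrous iron/xylenol orange as the 573 to 405 nm absorbance ratio. Arachidonic acid at 40 uM (final) was turned over for 30 min at room temperature by 150 nM human 12hLO, pH 7.0 Hepes buffer, after 15 min compound preincubation.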
Numbers without * were called inactive; i = inactive; ? = inconclusive; nt = no result shown; ! = not confirmed by another sample; [ ] = dose if it differs, or a comment. Calls follow the shape of the dose curve; as a rule, active = well fitted curve in the direction sought with a large enough effect; inconclusive = small, poorly fitted or top-dose-only effect, or another doubt; inactive = no such curve, though single readings can be large; an effect the other way counts as inactive or inconclusive. Potency is read from the fitted curve at half-maximal effect.

SMILES	HepG2 tox	ATXN2 expr inh	ATXN viability	TGFb inhibitor	12-LOX inh
CCn1c2ccccc2c2cc(/C=N/NC(=O)c3cc(O)cc(O)c3)ccc21	-51.6%	-22.3%	?	15.8µM*	-4.1%
S=C(Nc1ccc(Nc2ccccc2)cc1)NC1CCCCCC1	-22.1%	?	?	?	44.7µM*
CCOC(=O)c1sc(Nc2ccccc2)nc1C(F)(F)F	nt	nt	nt	nt	39.8µM*
CN(C)c1nc(=NCc2cccs2)ss1	-33.0%	?	?	?	15.8µM*
CC(C)(CNC(=O)CCc1ncc(-c2ccc(F)cc2)o1)N1CCOCC1	nt	nt	nt	nt	1.1%
COc1cccc(/C=N/NC(=O)N/N=C/c2cccc(OC)c2O)c1O	-11.0%	?	i	-9.6%	0.0%
Cc1c(Cl)cccc1N1CC(c2nc3ccccc3n2Cc2ccccc2F)CC1=O (stereo not given)	-30.9%	0.0%	31.6µM*	?	-13.3%
COc1cccc(/C=N/Nc2snc(SC)c2C#N)c1O	-47.1%	-13.4%	i	10µM*	-13.4%
COc1cc(/C=N/OCC(=O)NC23CC4CC(CC(C4)C2)C3)ccc1OCc1ccccc1	3.9%	12.8%	i	20µM*	11.9%
COc1ccc(-c2nc(C3CC3)nc3c2CCN([S+](=O)([O-])c2c(C)noc2C)CC3)cc1	nt	nt	nt	nt	2.0%[6.33 µM]
Cc1cc(N2CCN(c3ccc(C(F)(F)F)cc3[N+](=O)[O-])CC2)c2ccccc2n1	-60.7%	nt	nt	10µM*	-22.6%
COc1ccc(OC)c(S(=O)(=O)Nc2ccc(-c3ccc4nncn4n3)cc2)c1	7.94µM*	-16.2%	i	-0.7%	?
CN(C)CCCNC1CCCCC1	nt	nt	nt	nt	-13.4%
COc1ccc(CCCc2nnc(SCC(=O)Nc3ccc(C)cc3)o2)cc1C	-51.2%	5.0%	i	-21.3%	17.8µM*!
CCCc1cc(C(=O)NC2CC2)cs1	nt	nt	nt	nt	-1.3%
Cc1ccc2c(c1)c1c(n2CC(O)Cn2c(C)nc3ccccc32)CCCC1 (stereo not given)	-96.4%	?	31.6µM*	?	?
CC(C)N1CCc2c(sc(NC(=O)c3cc(-c4cccs4)nc4ccccc34)c2C(N)=O)C1	17.8µM*	?	nt	-22.7%	nt
Cn1ncc(Cl)c1C(=O)Nc1ccncc1	-21.7%	-2.6%	i	6.5%	0.0%
O=[N+]([O-])/C=C\c1ccc(N2CCCC2)c(F)c1	-35.2%	?	?	11.2µM*	nt
O=S(=O)(N(Cc1ccccc1)[C@H](CO)Cc1ccccc1)N(Cc1ccccc1)[C@H](CO)Cc1ccccc1	-10.0%	?	i	-8.3%	5.0%
O=C(CCS(=O)(=O)C1CCCC1)NCC1CN(Cc2ccccc2)CCO1 (stereo not given)	nt	nt	nt	nt	8.7%
COc1ccc(/C=N/NC(=O)c2ccc(Br)cc2)c(OC)c1	-11.2%	0.0%	i	5.1%	18.1%
CC(O)(CS(=O)(=O)Cc1ccc(Cl)cc1)C(=O)Nc1cccc(C(F)(F)F)c1 (stereo not given)	-7.9%	?	i	-8.2%	3.16µM*
Cc1ccc(CNC(=O)c2ccc3c(=O)n4c(-c5ccc(C)cc5)csc4nc3c2)cc1	-3.6%	-1.1%	i	-1.9%	-19.6%
C=CCC[C@@H](Cc1ccc(F)cc1)C(=O)OC[C@H](Cc1c[nH]c2ccccc12)NC(=O)[C@@H](CC=C)CC(=O)N[C@@H](CO)Cc1ccccc1	-48.8%	-11.7%	?	?	-16.5%
SMILES	HepG2 tox	ATXN2 expr inh	ATXN viability	TGFb inhibitor	12-LOX inh
CC(=O)c1cccc(NC(=O)C2(c3ccccc3)CCCC2)c1	nt	nt	nt	nt	-5.7%
COc1ccc(OC)c(-c2nnc3n2N=C(c2ccc(OC)c(OC4CCOC4)c2)CS3)c1 (stereo not given)	-0.5%	-11.9%	?	?	-15.3%
O=C(O)C(=Cc1ccccc1Cl)c1ccccc1	-7.5%	12.6%	i	5.4%	nt
O=C(NC1CCCCC1)N1Cc2[nH]cnc2C[C@H]1c1nc(-c2ccc3ccccc3c2)no1	nt	nt	nt	nt	10µM*
CCNC(=O)NC(=O)C(C)Sc1nnc(-c2cccc(C)c2)n1CCOC (stereo not given)	nt	nt	nt	nt	-14.3%
CCn1c(SCC(=O)Nc2ccc3ccccc3c2)nnc1-c1cc2ccccc2o1	nt	nt	nt	nt	-3.1%
Cc1cccc(N2CC(C(=O)Nc3nnc(SCCC4OCCO4)s3)CC2=O)c1 (stereo not given)	-5.0%	1.7%	i	-4.5%	8.91µM*
C/C(=N\NC(=S)NCCc1ccccc1)c1ccc(Cl)cc1Cl	-13.6%	-15.7%	nt	?	44.7µM*
Cc1ccc(/C=C2\S/C(=N/S(=O)(=O)c3cccs3)NC2=O)cc1	2.8%	nt	i	11.1%	28.2µM*
Cc1cc(C)n2nc(N(Cc3ccc(C#N)cc3)S(=O)(=O)c3ccc(Cl)cc3)nc2n1	nt	nt	nt	nt	-4.2%
Cc1cccc(C)c1OCCn1c(C2CC(=O)N(c3cccc(Cl)c3)C2)nc2ccccc21 (stereo not given)	15.6%	-12.8%	i	-5.9%	-19.3%
O=C(NCCO)Nc1ccc(Cl)cc1	-23.9%	0.4%	i	-16.2%	-1.7%
COC(=O)c1cc2c(n1S(=O)(=O)c1ccc(C)cc1)C(=O)C(=O)c1[nH]cc(C(=O)OCc3ccccc3)c1-2	0.708µM*	2.99µM*	4.74µM*	?	nt
Cc1ccc(-c2nc3ccccc3[nH]2)cc1NC(=O)COc1ccccc1[N+](=O)[O-]	-75.1%	nt	nt	11.2µM*	-26.9%
O=[N+]([O-])c1cc(S(=O)(=O)NCCN2CCOCC2)ccc1Sc1nnnn1-c1ccccc1	-119.4%	-31.5%	?	?	7.4%
CC(C)=CCc1cc([C@@H]2CC(=O)c3ccc(O)c(CC=C(C)C)c3O2)ccc1O	-68.1%	?	?	12.6µM*	?
O=c1n(-c2ccc(F)cc2F)nc2n1CCN(Cc1cccc3ccccc13)C2	nt	nt	nt	nt	28.2µM*
Cc1ccc(CCNC(=O)C2CCCN(c3nnc(C)c4c(C)n(-c5ccccc5)nc34)C2)cc1 (stereo not given)	-12.7%	-13.4%	?	5.9%	-13.8%
COc1cc(NC(=O)Nc2nc(C(N)Cc3ccc(C(F)(F)F)cc3)cs2)cc(OC)c1OC (stereo not given)	-106.5%	?	?	11.2µM*	?
CN1/C(=C\C=[N+](C)c2ccccc2)C(C)(C)c2ccccc21	-35.0%	7.08µM*	11.2µM*	-26.5%	?
CCc1ccc(-c2cc(C)no2)cc1S(=O)(=O)NCCN1CCC(C)CC1	-22.0%	-3.0%	i	-20.9%	-2.4%
COc1ccc(C2NC(=O)C(C#N)=C(S)N2c2ccccc2)cc1OC (stereo not given)	2.1%	-14.9%	i	-5.5%	?
Fc1ccccc1/C=N/N1CCN(Cc2ccccc2Cl)CC1	-6.7%	0.6%	i	-18.7%	12.6µM*
CCCNC(=O)C1(C)CCN(CCC(=O)c2ccc(Br)cc2)C1 (stereo not given)	-82.0%	-11.9%	i	?	?
O=C(Cc1c[nH]c2ccccc12)NC(c1ccccc1)c1ccccc1	nt	nt	nt	nt	12.6%
Cc1cccc(C)c1OCCCCn1c(C2CC(=O)N(c3ccc(F)cc3)C2)nc2ccccc21 (stereo not given)	-32.4%	-12.1%	?	?	31.6µM*
Cc1ccc(-c2cnc(C3CC3)o2)cc1S(=O)(=O)Nc1ccccc1	2.4%	nt	?	-27.0%	nt
CC(=O)c1cccc(NC(=O)Cc2csc(-n3nc(C)c(Cc4ccccc4)c3C)n2)c1	nt	nt	nt	nt	-10.5%

From PubChem BioAssay
